ChEMBL document CHEMBL1157539, “Thousands of chemical starting points for antimalarial lead identification” (Nature, 2010)

What follows are compounds tested on HepG2 (assay: GSK_TCMDC: Percent inhibition of human HepG2 cell line. Test compounds present at 10uM.).
Type: functional
Cl.Nc1ccc(Nc2ccnc3ccc(C(F)(F)F)cc23)cc1O was tested, and the Inhibition was 1%.
Compound COc1cc2c(C3CCN(CC4CCC(NC(=O)/C=C/c5ccc(Cl)c(Cl)c5)CC4)CC3)c[nH]c2cn1 (stereo not given) has an Inhibition of 44%.
With Cl.O=c1cc(NCCCNCc2cc3ccccc3s2)[nH]c2ccccc12 the Inhibition was 3%.
CC(=O)Nc1ccc(C(=O)Nc2ccc(-c3cccc(-c4nc5cc(F)ccc5[nH]4)c3)cc2)cn1 gave an Inhibition of 13%.
With CC(C)c1ccc(NC(=O)NCC2CCCN(CCCCCNC(=O)/C=C/c3ccc(Cl)c(Cl)c3)C2)cc1 (stereo not given) the Inhibition was 87%.
With Br.CCOc1ccc(OCCCON2C(=N)N=C(N)NC2(C)C)cc1 the Inhibition was 63%.
Work on CCOc1cc(C(=O)NCCc2ccc(Cl)c(Cl)c2)ccc1-c1nc2cc(Cl)ccc2[nH]1 yielded an Inhibition of 9%.
CC(=O)OCCN1C(=O)c2ccc3c4c(ccc(c24)C1=O)C(=O)N(CCOC(C)=O)C3=O was tested, and the Inhibition was 2%.
For CCOc1ccccc1CNc1nccc(NCc2ccccc2OC)n1, the Inhibition was 50%.
Cl.O=S(=O)(c1ccc(OCc2ccc(Cl)cc2)cc1)c1cc2c(cc1OCc1ccccc1)CCN(C1CCC1)CC2 was tested, and the Inhibition was 17%.
In the case of CCC(=O)N[C@@H]1CN[C@@H](C#Cc2cc3c(Nc4ccc(OCc5cccc(F)c5)c(Cl)c4)ncnc3s2)C1, the Inhibition is reported as 46%.
CN1CCC(N2CCN(Cc3cccc(-c4ccc(-c5nc6cc(F)ccc6[nH]5)cc4)c3)CC2)CC1.O=C(O)C(F)(F)F gave an Inhibition of 92%.
Compound Cc1cc(F)ccc1-c1nc(NCCCN2CCCC2=O)nc2c1ccc(=O)n2-c1c(F)cccc1F has an Inhibition of 0%.
For CCCN1CCN(c2ccc(NS(=O)(=O)c3ccc(C(=O)Nc4ccc(Cl)cc4)cc3)cc2)CC1.O=C(O)C(F)(F)F, the Inhibition was 4%.
CCCCC(CC)NC(=O)[C@H]1CNCCN1C(=O)CCCc1ccccc1.O=C(O)C(F)(F)F (stereo not given in full) gave an Inhibition of 5%.
Compound Clc1cccc(Cl)c1CCNCC1CCN(CC2CCCCC2)CC1.O=C(O)C(F)(F)F has an Inhibition of 39%.
COc1ccccc1-c1sccc1C(=O)NC1(c2cc(Cl)cc(Cl)c2)CCCC1 was tested, and the Inhibition was 0%.
CC(C)(C)OC(=O)Cn1cnc2cc(NC(=O)c3cc([N+](=O)[O-])cc([N+](=O)[O-])c3)ccc21 gave an Inhibition of 11%.
With Cc1cc(NCC(c2ccccc2)c2ccccc2)nc(NCc2ccc(C(F)(F)F)cc2)n1 the Inhibition was 29%.
With CCCN(CCC)C(=O)c1cc(C(=O)N[C@@H](Cc2ccccc2)[C@H](O)CNCc2cccc(OC)c2)cc(N2CCCCS2(=O)=O)c1 the Inhibition was 0%.
With Cc1nc(C)c(-c2ccc(Oc3ccc(Cl)cc3Cl)cc2)c(O)c1Br the Inhibition was 3%.
COc1cccc(-c2cccc(CNC3CCN(CC4Cn5c(=O)ccc6ccc(F)c4c65)CC3)c2)c1.O=C(O)C(F)(F)F (stereo not given) gave an Inhibition of 23%.
Work on Cc1ccc(Cc2c(N)nc3nc(N)nc(N)c3c2C)cc1.Cl yielded an Inhibition of 59%.
With O=C(NC1CCC(N2CCC(O)(c3ccc(F)cc3)CC2)CC1)c1cc2ccccc2[nH]1 (stereo not given) the Inhibition was 9%.
For Cc1nccn1CCNC(=O)CN1CCC2(CCC1=O)CC(=O)c1ccccc1O2 (stereo not given), the Inhibition was 0%.
In the case of COc1ccc2nccc([C@@H](O)CN3CCC(NCCOc4ccccc4C#N)CC3)c2c1.O=C(O)C(=O)O, the Inhibition is reported as 10%.
In the case of CC(C)[C@H](NC(=O)c1ccc(O)c(-c2cccc(C(F)(F)F)c2)c1)C(=O)NC1CCCc2ccccc21 (stereo not given in full), the Inhibition is reported as 2%.
O=C(Nc1cccc(F)c1)N[C@H]1CCN(CCCCCNC(=O)C2CC2c2ccc(Cl)c(Cl)c2)C1 (stereo not given in full) was tested, and the Inhibition was 41%.
COc1ccc(NC(=O)N2CCN(CCCCCNC(=O)/C=C/c3ccc(C(F)(F)F)cc3)CC2)cc1Cl gave an Inhibition of 25%.
For Clc1ccc2c(NN=Cc3cccnc3)ccnc2c1, the Inhibition was 0%.
With CN1CCC(C(=O)Nc2ccc(-c3cccc(-c4nc5cc(F)ccc5[nH]4)c3)cc2)CC1 the Inhibition was 19%.
For Cl.O=C(Nc1ccc(C(=O)OCC2CCCN3CCCCC23)cc1)c1ccc([N+](=O)[O-])cc1 (stereo not given), the Inhibition was 5%.
Compound Nc1ccc(Oc2ccc(Cc3cnc(N)nc3N)cc2)cc1 has an Inhibition of 10%.
With Cl.O=C(Nc1cccc(C2=NCCCN2)c1)Nc1cccc(C2=NCCCN2)c1 the Inhibition was 5%.
Compound NC1=NC(c2ccccc2)(c2ccccc2)C(=O)N1Cc1ccc(-c2cccnc2)cc1.O=CO has an Inhibition of 15%.
With O=[N+]([O-])c1ccc(-n2nc(Cc3ccccc3)n(Cc3cccc(F)c3)c2=S)c(C(F)(F)F)c1 the Inhibition was 4%.
COc1ccccc1CNC(=O)C(=O)Nc1c(-c2ccccc2)[nH]c2ccccc12 gave an Inhibition of 0%.
O=C(Nc1ccc(OC2CCN(Cc3ccc(F)cc3)CC2)c(Cl)c1)c1ccc(F)cc1.O=C(O)C(F)(F)F showed an Inhibition of 37%.
Compound COc1ccc2c(N/N=C/c3ccccc3[N+](=O)[O-])cc(C)nc2c1 has an Inhibition of 14%.
Cc1ccc(-n2c(Cc3cccc4ccccc34)nnc2SCCC#N)c(C)c1 gave an Inhibition of 0%.
